The campaign covered roughly 340,000 compounds. About 3,300 (0.97%) were called active. Another 9% or so got no clear call; they are omitted. Calls follow the shape of the dose curve; as a rule, active = well fitted inhibition curve with a large enough effect; inconclusive = small, poorly fitted or top-dose-only effect, or effect the other way; inactive = flat fitted curve, though single readings scatter. This is one part of the list.

From PubChem BioAssay AID2289 (National Center for Advancing Translational Sciences (NCATS), 2010) come the findings set out here.
Potency is read from the fitted curve at half-maximal effect.

A short description of the experiment: qHTS Assay for Modulators of miRNAs and/or Inhibitors of miR-21. Also: nearly all actives have a fitted effect of over 55% in size. Conditions: HeLa miR-21-FLuc reporter, luciferase luminescence, 48 h; actives lower the signal. Put shortly:
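HeLa cells endogenously expressing miR-21, stably carrying CMV-driven firefly luciferase with a downstream miR-21 binding site, 2000 cells/well. Titrations up to approximately 40 uM, 48 hours; luciferase luminescence read.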
For `CCOC(=O)c1cc(C(=O)Nc2ccc(C)c(F)c2)nn1C`, the Potency was 4.65 µM (active).
For `CCOC(=O)c1cc(C(=O)Nc2cccc(C)c2)nn1C` the value was 1.31 µM (active).
`CC1Cc2ccccc2N1C(=O)COc1ccc2c(c1)OCO2` (stereo not given): the Potency was 11.7 µM (active).
To `COc1ccccc1C(=O)OCc1nc(N)nc(Nc2ccccc2C)n1` belongs 18.5 µM (active).
To `COc1ccc(-c2nc(-c3ccncc3)no2)cc1OC` belongs 4.65 µM (active).
Turning to `Cc1ccc(C(=O)Nc2cccnc2Cl)cc1Cl`, the Potency is 3.69 µM (active).
`C=CCC(CC(O)COCCC)C(=O)NNC(=S)Nc1ccccc1` (stereo not given): the Potency was 13.1 µM (active).
For `COc1ccc(-c2noc(-c3cccnc3)n2)cc1OC` the value was 6.56 µM (active).
Take `Nc1ccc2nc(-c3ccc(Cl)cc3)[nH]c2c1`: the Potency is 6.56 µM (active).
For `O=C(Nc1cccnc1Cl)c1cc(-c2cccc(O)c2)on1` the value was 18.5 µM (active).
To `CCC(C(=O)N1CCN(c2cccc(C)c2C)CC1)n1nc(C)c2sc3ccccc3c2c1=O` (stereo not given) belongs 8.26 µM (active); to `CN(C)c1ccc(/C=C(\C#N)c2nc3ccccc3c(=O)[nH]2)cc1`, 0.131 µM (active); to `O=C(/C(C=Nc1ccc(F)cc1)=C(/O)c1ccco1)C(F)(F)F`, 4.14 µM (active).
For `CC(=O)Nc1ccc(/C=N/NC(=O)c2cccs2)cc1` the value was 5.85 µM (active).
For `CCOC(=O)CCSc1nc(C)c2cc(C)ccc2n1`, the Potency is 10.4 µM (active).
For `O=[N+]([O-])c1ccc(Cc2nnc(-c3ccc(F)cc3)o2)cc1` the value was 0.826 µM (active).
In the case of `CC(=O)Nc1nc(-c2ccc(Cl)cc2)ns1`, the Potency was 1.85 µM (active).
To `CS(=O)(=O)N1N=C(c2ccc(Br)cc2)CC1c1ccc2c(c1)OCO2` (stereo not given) belongs 0.927 µM (active).
For `Cc1ccc(/C=N/NC(=O)c2ccoc2C)o1` the value was 16.5 µM (active); for `Cc1nc2ccc(NC(=O)c3ccccc3)cc2s1`, 5.85 µM (active); for `COc1ccc(-c2nc(-c3cccnc3)no2)cc1`, 0.826 µM (active).
For `O=C(Nc1ccc(SC(F)(F)F)cc1)c1ccccn1` the value was 0.369 µM (active); for `COc1cccc(-c2cc(C(=O)NC3CCCCC3)no2)c1`, 2.07 µM (active); for `N#C/C(=C/c1ccc(O)c(O)c1)c1nc2ccccc2[nH]1`, 3.29 µM (active).
With `CCCn1c(C)cc(/C=C(\C#N)C(=O)OCC(=O)Nc2cc(OC)c(OC)c(OC)c2)c1C`, the Potency is 16.5 µM (active).
For `O=C(NC1CCCC1)c1cc(-c2ccccc2)on1` the value was 2.93 µM (active).
For `O=[N+]([O-])c1ccc2nc(SCc3cn4ccccc4n3)[nH]c2c1` the value was 18.5 µM (active); for `O=C(N/N=C/c1ccncc1)c1cccs1`, 5.21 µM (active).
For `Cn1c(SCc2ccc(C#N)cc2Cl)nc2ccccc21` the value was 4.65 µM (active); for `CS(=O)(=O)Nc1ccc(C2=NN(S(C)(=O)=O)C(c3ccc4c(c3)OCO4)C2)cc1` (stereo not given), 4.65 µM (active); for `O=C(c1cnn(-c2cccc(F)c2)c1)c1ccccc1O`, 3.69 µM (active).
On to `CCOc1ncccc1C(=O)Nc1ccc2nc(C)sc2c1`, for which the Potency is 8.26 µM (active).
For `COc1ccc(-c2cc3cc(OC)c(OC)cc3c(C)n2)cc1` the value was 7.36 µM (active).
For `COc1ccccc1NC(=O)COc1ccc2c(c1)OCO2` the value was 7.36 µM (active); for `COc1cc(/C=N/NC(=O)c2cccs2)ccc1O`, 10.4 µM (active).
Regarding `CC(=O)c1c(C)nc(-c2ccc(Cl)cc2)nc1N`, the Potency was 1.65 µM (active).
For `CCNC(=S)/N=C(\N)Nc1nc(C)c2cc(C)ccc2n1` the value was 5.85 µM (active); for `Cc1ccc(/C=N/N=C/c2ccc(C)s2)s1`, 0.927 µM (active).
To `Cc1nc2ccc(C(=O)Nc3ccccc3Cl)cc2s1` belongs 3.69 µM (active).
In the case of `c1ccn(-c2ccc(-c3ccn[nH]3)cc2)c1`, the Potency is 6.56 µM (active).
Regarding `O=C(COc1ccc2c(c1)OCO2)Nc1ccc(Cl)cn1`, the Potency is 2.07 µM (active).
To `O=C(N/N=C\C=C\c1ccco1)c1cc(-c2ccc3ccccc3c2)n[nH]1` belongs 4.14 µM (active); to `O=C(N/N=C/c1ccc2c(c1)OCO2)c1cccs1`, 1.65 µM (active); to `Cc1ccccc1Nc1nc(N)nc(COC(=O)c2ccccc2)n1`, 13.1 µM (active).
For `C/C(=N/NC(=O)c1ccoc1C)c1ccc(NC(=O)C2CCCC2)cc1` the value was 1.31 µM (active); for `Cc1cccc(-c2noc(-c3ccc(Cl)cc3[N+](=O)[O-])n2)c1`, 1.17 µM (active); for `C/C(=N\N=C\c1ccc(N(C)C)cc1)c1cccc([N+](=O)[O-])c1`, 13.1 µM (active).
To `Cc1occc1C(=O)N/N=C/c1ccc(-c2ccccc2)cc1` belongs 0.147 µM (active); to `O=[N+]([O-])c1cccnc1NCCNc1ncc(C(F)(F)F)cc1Cl`, 2.93 µM (active); to `Cn1c(SCc2ccccc2Cl)nc2ccccc21`, 3.29 µM (active).
As to `C/C(=N/NC(=O)c1ccccc1)c1ccc(NC(=O)C(F)(F)F)cc1`, the Potency is 4.65 µM (active).
For `c1ccc(Nc2nc(-c3ccccc3)ns2)cc1` the value was 0.414 µM (active); for `Cc1ccc(COc2ccc(C)nc2[N+](=O)[O-])cc1`, 0.927 µM (active); for `OC1CCCN(c2c3c(nc4cc(-c5cccc(F)c5)nn24)CCCC3)C1` (stereo not given), 2.07 µM (active).
With `Cc1nc2ccc(NC(=O)N(C)c3ccccc3)cc2s1`, the Potency is 9.27 µM (active).
Turning to `COc1ccc(-c2noc(-c3ccco3)n2)cc1OC`, the Potency was 1.65 µM (active).
`CCOC(=O)c1cc(C(=O)Nc2ccccc2F)nn1C`: the Potency was 1.85 µM (active).
For `CC(=O)C(C)Oc1ccc2c3c(c(=O)oc2c1C)CCCC3` (stereo not given) the value was 16.5 µM (active).
To `Cc1ccc(/C=N/NC(=O)c2cccs2)s1` belongs 7.36 µM (active).
For `COc1ccc(-c2nc(-c3cccnc3)no2)cc1OC` the value was 16.5 µM (active); for `CC(=O)COc1ccc2c3c(c(=O)oc2c1C)CCCCC3`, 3.29 µM (active); for `Cc1nc2ccc(NC(=O)c3cccs3)cc2s1`, 3.69 µM (active).
Turning to `COc1ccc(NC(=S)Nc2ncccc2C)cc1OC`, the Potency is 5.21 µM (active).
To `Cc1ccc(/C=N\Nc2cn[nH]c(=O)c2Cl)cc1` belongs 14.7 µM (active); to `Cc1ccc(-c2nnc(CCC(=O)NCC3C4CC5CC(C4)CC3C5)o2)s1` (stereo not given), 14.7 µM (active).
For `Cc1ccccc1-n1c(C)cc(/C=N/Nc2ccc([N+](=O)[O-])cn2)c1C` the value was 3.69 µM (active); for `COc1ccc(NC(=O)c2ccccn2)cc1OC`, 11.7 µM (active); for `CCOC(=O)c1c(C)nc(-c2ccccc2)nc1N`, 4.65 µM (active).
For `Cc1cccc(/C=N\Nc2cn[nH]c(=O)c2Cl)c1` the value was 18.5 µM (active); for `Cc1nc2ccc(NC(=O)c3ccc4ccccc4n3)cc2s1`, 3.69 µM (active); for `C/C(=N/NC(=O)c1ccoc1C)c1cccc(NC(=O)C(F)(F)F)c1`, 1.65 µM (active).
Regarding `C/C(=N/NC(=O)c1ccoc1C)c1cccc(NC(=O)C2CC2)c1`, the Potency was 1.65 µM (active).
To `Cc1nc2ccc(NC(=O)c3cc(Cl)ccn3)cc2s1` belongs 0.369 µM (active); to `O=C(CCN1C(=O)S/C(=C\C=C\c2ccccc2)C1=O)Nc1ccc(O)cc1`, 9.27 µM (active).
Take `Cc1ccc(OCc2ccc(Br)cc2)c([N+](=O)[O-])n1`: the Potency was 2.61 µM (active).
For `CC(C)(C)c1ccc(C(=O)Nc2ccccc2Cl)cc1` the value was 0.826 µM (active); for `O=C(COc1ccc2c(c1)OCO2)Nc1ccccc1C(F)(F)F`, 16.5 µM (active).
For `CCOc1ccccc1NC(=O)CN1C(=O)CC(c2ccc(C)c(C)c2)=Nc2ccccc21` the value was 8.26 µM (active); for `c1ccc2sc(Nc3nc4cc5c(cc4s3)OCO5)nc2c1`, 3.69 µM (active); for `O=C(O)c1cnn(-c2nc(-c3ccc(F)cc3)cs2)c1C(F)(F)F`, 14.7 µM (active).
To `CC(C)c1ccc(NC(=O)Cn2ncc3ccccc32)cc1` belongs 7.36 µM (active).
`Cc1nc2c(-c3ccccc3)cnn2c(N2CCOCC2)c1C`: the Potency was 2.33 µM (active).
For `Cn1cccc1/C=C1\SC(=O)N(c2ccccc2)C1=O`, the Potency is 0.927 µM (active).
To `O=C(NC1CCCCCC1)c1cc2c(=O)n3ccccc3nc2s1` belongs 10.4 µM (active); to `CCOC(=O)c1ccc(NC(=O)C(CC)Sc2nc3ncccc3o2)cc1` (stereo not given), 4.65 µM (active); to `COc1ccccc1N1CCN(C(=S)NC(=O)/C=C/c2ccccc2)CC1`, 9.27 µM (active).
For `CC(=O)c1cnc2cc(-c3ccc(C)cc3)nn2c1C`, the Potency was 1.04 µM (active).
To `COCC(=O)n1nc(-c2ccco2)nc1NCc1ccccc1Cl` belongs 16.5 µM (active).
In the case of `COc1ccccc1C(=O)O/N=C(\N)c1ccccc1Cl`, the Potency is 3.29 µM (active).
For `CCOC(=O)c1oc2c(c1C)/C(=N/O)CCC2` the value was 11.7 µM (active).
To `Cc1nc(Cl)cc(N/N=C/c2ccc(O)cc2)n1` belongs 18.5 µM (active).
For `CC(OC(=O)CNC(=O)c1ccccc1F)C(=O)Nc1nc(-c2ccccc2)cs1` (stereo not given) the value was 4.65 µM (active).
Consider `O=C(O)c1cnn(-c2nc(-c3ccc(Br)cc3)cs2)c1C(F)(F)F`, for which the Potency was 11.7 µM (active).
To `Cc1ccc(-n2nnc(-c3ccnc4ccccc34)n2)cc1` belongs 1.85 µM (active); to `COc1ccc(C(=O)NCCSC2CCCCC2)cc1`, 7.36 µM (active).
For `Oc1c(C2=NCCNC(C(F)(F)F)=C2)ccc2ccccc12` the value was 2.07 µM (active); for `Cc1cc(C(=O)CN2C(=O)NC3(CCCCC3C)C2=O)c(C)n1Cc1cccs1` (stereo not given), 5.21 µM (active); for `CCCSc1nsc(NC(=O)CC)n1`, 0.521 µM (active).
As for `COc1ccc(C(=O)Nc2ccc(N3CCCC3)cc2)cc1OC`, the Potency was 4.65 µM (active).
For `O=C(O)c1cnn(-c2nc(-c3ccc(Cl)cc3)cs2)c1C(F)(F)F` the value was 13.1 µM (active); for `Cc1cc(NC(=O)c2ccco2)ccc1-n1cnnn1`, 7.36 µM (active); for `CCc1nonc1NC(=O)c1oc2cc(C)c(C)cc2c1C`, 5.85 µM (active).
For `CC(C)CN1CCc2nc(Nc3ccc(F)cc3F)ncc2C1` the value was 7.36 µM (active); for `O=C(Nc1ccccc1O)c1cc2cc(Br)ccc2oc1=O`, 0.521 µM (active); for `Cc1ccc(NC(=O)NCc2c(C)nn(C)c2C)cc1Cl`, 5.21 µM (active).
